Measurements published in PubChem BioAssay (NCATS).
Records with an inconclusive call do not appear. A call without a number means that no potency is given here. Activity calls are given as the source filed them. Calls follow the shape of the dose curve; as a rule, active = well fitted inhibition curve with a large enough effect; inconclusive = small, poorly fitted or top-dose-only effect; inactive = no such curve, though single readings can be large or run the other way.

Target: Thioredoxin reductase 1, cytoplasmic (Rattus norvegicus) (UniProt O89049)
Sequence (O89049 whole entry, looked up): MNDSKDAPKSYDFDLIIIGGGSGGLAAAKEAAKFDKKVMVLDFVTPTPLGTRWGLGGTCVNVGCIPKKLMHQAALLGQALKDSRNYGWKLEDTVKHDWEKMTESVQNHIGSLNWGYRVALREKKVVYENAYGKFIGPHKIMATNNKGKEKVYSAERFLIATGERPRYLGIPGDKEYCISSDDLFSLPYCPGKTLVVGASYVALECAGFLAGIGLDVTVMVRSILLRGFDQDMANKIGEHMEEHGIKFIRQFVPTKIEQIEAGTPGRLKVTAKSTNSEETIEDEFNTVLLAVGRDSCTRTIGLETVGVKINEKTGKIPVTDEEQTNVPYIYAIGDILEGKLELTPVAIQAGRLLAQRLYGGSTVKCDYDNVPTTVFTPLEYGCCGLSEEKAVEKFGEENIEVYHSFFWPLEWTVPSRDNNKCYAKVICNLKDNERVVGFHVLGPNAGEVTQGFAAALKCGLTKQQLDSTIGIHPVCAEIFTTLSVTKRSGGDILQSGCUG
Experiment: qHTS Assay for Inhibitors of Mammalian Selenoprotein Thioredoxin Reductase 1 (TrxR1) (AID 488773); also: nearly all actives have a fitted effect of over 40% in size
Details: purified TrxR1 enzyme activity; Potency: inhibition; series mostly up to 57.1 µM
Source text: The selenoprotein thioredoxin reductase (TrxR; EC 1.8.1.9) is a FAD containing homodimeric pyridine nucleotide-disulfide oxidoreductase with many cellular roles. Together with NADPH and its prime substrate thioredoxin (Trx), the enzyme forms the core of the Trx system. The mammalian Trx system exerts a wide spectrum of functions including redox regulation, antioxidant defense, regulation of transcription factors as well as support of cell growth and replication. Many of these functions involve the reduction of Trx, which may subsequently reduce a number of different substrates including ribonucleotide reductase, peroxiredoxins or NFkB. Mammalian TrxR itself also has a broad substrate specificity, reducing both protein and non-protein substrates, including low molecular weight compounds such as dehydroascorbate, lipoic acid, ubiquinone, and juglone. In addition, several drugs in clinical use for anticancer treatment are indeed known to target TrxR1.
This BioAssay is a validation of an NADPH fluorescence-based, dual-purpose qHTS rTrxR1 assay designed to find potential inhibitors and substrates of rTrxR1. For this particular BioAssay, actives are potential inhibitors. See related BioAssay for substrate data deposition.
Assay protocol: 2 uL of reagents (buffer in column 4 as negative control and 90 nM rTrxR1 in columns 1-3 and 5-48) were dispensed into Greiner black solid-bottom 1,536-well assay plates, followed by 1 uL of NADPH (400 uM final concentration) to each well. The plates were centrifuged at 1000 rpm for 15 seconds and subsequently incubated for 5 min at room temperature (~22 deg C) to allow for rTrxR1 reduction. Compounds (23 nL) were then transferred via Kalypsys pin tool equipped with 1536-pin array (10 nL slotted pins, V&P Scientific, San Diego, CA). In addition, a duplicate 2-fold serial dilution of the control compounds auranofin, a known gold-based TrxR1 inhibitor, and juglone (5-hydroxy-1,4-naphthoquinone), a natural TrxR1 substrate, were pin-transferred to columns 2 and 3, respectively. After incubation for 15 min at room temperature (~22 deg C), 1 uL of selenite (400 uM final concentration) were dispensed to each well. The plate was immediately transferred to a ViewLux high-throughput CCD imager (PerkinElmer), wherein kinetic measurements of NADPH fluorescence (Ex 340 nm, Em 450 nm) were acquired (8 minute kinetic read, see Table 1). Read 1 was utilized to assess the capacity of a compound to serve as an rTrxR1 substrate, i.e. a decrease in NADPH fluorescence compared to the no-compound background is an indication of a substrate behavior for that particular compound. For inhibitory activity of a compound, delta values, computed as the difference in fluorescence intensity between the first and last reads of an 8-minute time kinetic window, were used. All reagents were diluted in an assay buffer consisting of 50 mM Tris-HCl, pH 7.5, 2 mM EDTA, and 0.01% Tween-20.
Throughout the screen, reagent bottle and all liquid lines were made light-tight to minimize reagent degradation. All screening operations were performed on a fully integrated robotic system (Kalypsys, San Diego, CA) containing one RX-130 and two RX-90 anthropomorphic robotic arms (Staubli, Duncan, SC). Library plates were screened starting from the lowest and proceeding to the highest concentration, and a 'double-pinning' step of the highest concentration was required to access higher concentrations of compounds. Vehicle-only plates, with DMSO being pin-transferred to the columns 5-48, were inserted uniformly at the beginning and the end of each library in order to monitor and record any shifts in the background, which can be affected by reagent dispensers or loss in enzyme activity over time. Screening data were corrected, normalized, and concentration-effect relationships were derived by using publicly-available curve fitting algorithms developed in-house (http://ncgc.nih.gov/pub/openhts).
Potency is read from the fitted curve at half-maximal effect.

SMILES	Potency
O=C(c1ccc(F)cc1)C1CCN(CCn2c(=O)[nH]c3ccccc3c2=O)CC1	inactive
CN(C)c1nc(N(C)C)nc(N(C)C)n1	inactive
CC(C(=O)O)c1cccc(C(=O)c2ccccc2)c1 (stereo not given)	inactive
Nc1nnc(-c2cccc(Cl)c2Cl)c(N)n1	inactive
Cn1c(=O)c2c(ncn2C)n(C)c1=O	inactive
COc1ccc2c(c1)c(CC(=O)O)c(C)n2C(=O)c1ccc(Cl)cc1	inactive
COc1cc2nc(N3CCN(C(=O)c4ccco4)CC3)nc(N)c2cc1OC	inactive
CN(Cc1cnc2nc(N)nc(N)c2n1)c1ccc(C(=O)N[C@@H](CCC(=O)O)C(=O)O)cc1	inactive
COc1cc2nc(N3CCN(C(=O)C4COc5ccccc5O4)CC3)nc(N)c2cc1OC (stereo not given)	inactive
O=c1c(-c2ccc(O)cc2)coc2cc(O)cc(O)c12	inactive
Cc1cc(C(C)(C)C)c(O)c(C)c1CC1=NCCN1	inactive
CC(C)NCC(O)COc1ccc(CCOCC2CC2)cc1 (stereo not given)	inactive
Cc1cnc(C(=O)NCCc2ccc(S(=O)(=O)NC(=O)NC3CCCCC3)cc2)cn1	inactive
Cc1ccccc1N1C(=O)c2cc(S(N)(=O)=O)c(Cl)cc2NC1C (stereo not given)	inactive
COc1nc(C)nc(Cl)c1NC1=NCCN1	inactive
O=C(C1CCCCC1)N1CC(=O)N2CCc3ccccc3C2C1 (stereo not given)	inactive
COc1ccc(C2CNC(=O)C2)cc1OC1CCCC1 (stereo not given)	inactive
CCCNCC(O)COc1ccccc1C(=O)CCc1ccccc1 (stereo not given)	inactive
C[C@H]1c2cccc(O)c2C(O)=C2C(=O)[C@]3(O)C(O)=C(C(N)=O)C(=O)[C@@H](N(C)C)[C@@H]3[C@@H](O)[C@@H]21	inactive
CN1C(C(=O)Nc2ccccn2)=C(O)c2ccccc2S1(=O)=O	inactive

SMILES	Potency
Cn1ccc2cc3c(cc21)CCN3C(=O)Nc1cccnc1	inactive
O=C(Nc1ccc([N+](=O)[O-])cc1Cl)c1cc(Cl)ccc1O	inactive
O=C1Cc2cc(CCN3CCN(c4nsc5ccccc45)CC3)c(Cl)cc2N1	inactive
CN(C)CCCN1c2ccccc2CCc2ccc(Cl)cc21	inactive
Cc1ccc(C(=O)Nc2ccc(S(=O)(=O)O)c3cc(S(=O)(=O)O)cc(S(=O)(=O)O)c23)cc1NC(=O)c1cccc(NC(=O)Nc2cccc(C(=O)Nc3cc(C(=O)Nc4ccc(S(=O)(=O)O)c5cc(S(=O)(=O)O)cc(S(=O)(=O)O)c45)ccc3C)c2)c1	inactive
Cc1cn([C@H]2C=C[C@@H](CO)O2)c(=O)[nH]c1=O	inactive
CN(C)CCOC(c1ccccc1)c1ccccc1	inactive
Cc1cn([C@H]2C[C@H](N=[N+]=[N-])[C@@H](CO)O2)c(=O)[nH]c1=O	inactive
CN(C)CCC=C1c2ccccc2C=Cc2ccccc21	inactive
COc1cc2nc(N(C)CCCNC(=O)C3CCCO3)nc(N)c2cc1OC (stereo not given)	inactive
O=C(c1ccc(OCCN2CCCCC2)cc1)c1c(-c2ccc(O)cc2)sc2cc(O)ccc12	inactive
CS(=O)(=O)Nc1ccc([N+](=O)[O-])cc1Oc1ccccc1	inactive
CN1CCC(=C2c3ccccc3C=Cc3ccccc32)CC1	inactive
Cn1c(=O)c2[nH]cnc2n(C)c1=O	inactive
OCCN1CCN(CCCN2c3ccccc3Sc3ccc(C(F)(F)F)cc32)CC1	inactive
C[C@](N)(Cc1ccc(O)c(O)c1)C(=O)O	3.77 µM (active)
CCN1CCCC1CNC(=O)c1cc(S(=O)(=O)CC)c(N)cc1OC (stereo not given)	inactive
CC#C[C@]1(O)CC[C@H]2[C@@H]3CCC4=CC(=O)CCC4=C3[C@@H](c3ccc(N(C)C)cc3)C[C@@]21C	inactive
NCCS(=O)(=O)O	inactive
CCCCc1oc2ccccc2c1C(=O)c1cc(I)c(OCCN(CC)CC)c(I)c1	inactive
